Among the data in PubChem BioAssay are composite z-score values, retold here.

Follistatin (Homo sapiens), sequence (P19883 whole entry, looked up): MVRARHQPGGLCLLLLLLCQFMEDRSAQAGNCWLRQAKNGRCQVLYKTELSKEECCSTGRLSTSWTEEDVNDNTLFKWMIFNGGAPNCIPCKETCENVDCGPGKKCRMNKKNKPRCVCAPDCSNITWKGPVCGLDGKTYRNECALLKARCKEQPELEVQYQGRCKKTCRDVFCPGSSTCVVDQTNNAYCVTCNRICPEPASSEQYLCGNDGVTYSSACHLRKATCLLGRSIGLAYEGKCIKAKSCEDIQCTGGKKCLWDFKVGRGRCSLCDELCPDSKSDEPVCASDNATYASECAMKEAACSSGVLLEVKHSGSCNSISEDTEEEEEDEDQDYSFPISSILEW

This assay has as its target Follistatin (Homo sapiens) (UniProt P19883). Briefly: FST protein binding to printed compounds – biochemical, small-molecule microarray, 635/667 nm fluorescence, primary screen (AID 1132). The following applies: 635 nm fluorescence, higher = more signal.
As for `CO[C@@H]1COC(=O)[C@@H]2CCCN2C(=O)[C@@H](C)COC(=O)[C@H](COCc2ccccc2)NC(=O)CC=C[C@H]1C`, the composite z-score was 0.421.
`C#CCCCON=C1C[C@@H](O)[C@@H](O)[C@@H]2[C@@H]3C(=O)N([C@@H](C)c4ccccc4)C(=O)[C@@H]3CC[C@H]12` registered a composite z-score of 0.615.
Take `COCCCNC(=O)[C@@]1(C)c2ccccc2C(=O)N(Cc2ccc(OC(F)(F)F)cc2)[C@H]1c1ccc(CO)cc1`: the composite z-score was -0.0328.
The same measure for `C=COC[C@H]1CN2[C@@H](CC[C@@H](C)[C@@H]2c2ccc(Br)cc2)C(=O)O1`: 0.504; for `CC(CCN1CCCCc2nc(C)c(C)cc21)=NOC(C)CN1CCCc2nc(C)c(C)cc21` (stereo unspecified): 1.36; for `CC(C)=NOCc1ccc(-c2cc(-c3ccccc3)no2)cc1`: 0.0806.
The same measure for `CCc1cc2c(nc1CC)CCN(CCC(C)=NOC[C@@H](O)[C@H]1O[C@@H]3OC(C)(C)O[C@@H]3[C@H]1O)C2`: 0.187.
As to `COc1cccc([C@H]2Oc3ccc(OC)cc3C(=NO[C@H](C)c3cn([C@@H]4COC[C@H]4O)nn3)[C@@H]2O)c1`, the composite z-score was -1.16.
Then `O=C(NN=C1C[C@@H](O)[C@@H](O)[C@@H]2[C@@H]3C(=O)N(c4ccc(F)cc4F)C(=O)[C@@H]3CC[C@@H]12)OCc1ccccc1`, with 0.385.
Take `CCOC(=O)[C@H](Cc1ccccc1)NC(=O)CCC1CC(OC(=O)NCc2ccc3c(c2)OCO3)CC2(CCCC(COC(=O)NCc3cccc(C(F)(F)F)c3)O2)O1` (stereo partly specified): the composite z-score was determined as 0.916.
The compound `C[C@@H](c1ccccc1)N1C(=O)[C@H]2[C@H]3[C@H](O)C=CC(=O)[C@@H]3CC[C@H]2C1=O` registered a composite z-score of 0.503.
`Cc1cc2c(c(=O)o1)[C@H](O)[C@H]1O[C@H]1C2=O`: the composite z-score is 0.429.
The same measure for `COc1ccc(COC(=O)NN=C2C[C@@H](O)[C@@H](O)[C@@H]3[C@@H]4C(=O)N(c5ccc(F)cc5F)C(=O)[C@@H]4CC[C@@H]23)cc1`: -0.409.
Then `CO[C@@H]1COC(=O)CCC[C@@H](C)[C@H](OC)COC(=O)CCC[C@H]1C`, with 0.513.
Then `O=C1C[C@@H](O)[C@@H](O)[C@@H]2[C@@H]3C(=O)N(Cc4ccc5c(c4)OCO5)C(=O)[C@@H]3CC[C@@H]12`, with 0.499.
`CC=CC1=C(CO)[C@H](O)[C@H]2O[C@H]2[C@H]1O` showed a composite z-score of 0.589.
With `CC(C)[C@H](NC(=O)OC(C)(C)C)[C@@H](O)CC(=O)OC(C)(C)C`, the composite z-score is -0.275.
In turn, `CO[C@H]1COC(=O)[C@@H]2CCCN2C(=O)CC=C[C@@H](C)[C@H](OC)COC(=O)CC=C[C@@H]1C` registered a composite z-score of 1.36.
As to `COC(=O)[C@H](C)NC(=O)CCC1CC(OC(=O)NCCc2ccc(F)cc2)CC2(CCCC(COC(=O)NCCc3ccc(Cl)cc3)O2)O1` (stereo partly specified), the composite z-score came out at 0.646.
In turn, `CC(C)=CCCC(C)=CCON=C1[C@H]2CCn3c(=O)n(C)c(=O)n3[C@H]2[C@H](O)[C@@H]2O[C@H]12` displayed a composite z-score of 0.865.
In turn, `O=C(NN=C1C[C@@H](O)[C@@H](O)[C@@H]2[C@@H]3C(=O)N(c4cccc(Oc5ccccc5)c4)C(=O)[C@@H]3CC[C@@H]12)OCc1ccccc1` showed a composite z-score of -0.0636.
Then `CC(=O)OC[C@H]1O[C@H](C#CCCCc2ccccc2)C=C[C@@H]1OC(C)=O`, with 0.47.
`CC(CCN1CCc2nc(-c3ccccc3)c(-c3ccccc3)cc2C1)=NO[C@H](C)c1cn([C@@H]2COC[C@H]2O)nn1` gave a composite z-score of 0.438.
The same measure for `O[C@@H](Cc1ccccc1)[C@H]1C2C=CCCC(c3ccccc3)=C2CN1Cc1cccc(Cl)c1` (stereo partly specified): 0.995; for `COc1ccc([Si](C)(C)[C@H]2[C@H](CCO)O[C@@]3(C(=O)N(Cc4cccc(NC(=O)[C@H](C)O)c4)c4ccccc43)[C@@H]2C)cc1`: 1.11; for `O=C1NC(=O)C2C1C=CC(C(O)Cc1ccccc1)N2Nc1ccccn1` (stereo unspecified): 0.194.
With `CC(CCC(=O)OC[C@H]1O[C@H](C#Cc2ccccc2)C=C[C@@H]1Oc1ccc(C)cc1)=NOC[C@@H](O)COCc1ccco1`, the composite z-score was -2.24.
Then `CC1CC/C=C\[C@H]2OC34C=CCN(Cn5nnc6ccccc65)C(=O)[C@H]3N(CCO)C(=O)[C@@H]4C2C(=O)O1` (stereo partly specified), with -0.312; and `CCOC(=O)CCN1C(=O)[C@H]2[C@H]3[C@H](O)[C@H](O)CC(=NNC(=O)OCc4ccc(OC)cc4)[C@@H]3CC[C@H]2C1=O`, with 0.541.
The same measure for `CCN1C(=O)[C@H]2[C@H]3[C@H](O)[C@H](O)CC(=NOC(C)CN4CCCCc5nc(C)c(C)cc54)[C@@H]3CC[C@H]2C1=O` (stereo partly specified): 0.861; for `C#CCCCON=C1C[C@@H](O)[C@@H](O)[C@@H]2[C@@H]3C(=O)N(CCC(=O)OCC)C(=O)[C@@H]3CC[C@@H]12`: -1.11.
